Results from PubChem BioAssay (Tox21).
Results filed as inconclusive are left out. Activity calls are given as the source filed them. Calls come from the whole dose curve; as a rule, active = well fitted curve in the direction sought with a large enough effect in the repeat runs; inconclusive = weak or mixed curves; inactive = no such curve, though single readings can be large; an effect the other way counts as inactive or inconclusive.

How the values were obtained:
[1] = qHTS RealTime-Glo MT Cell Viability Assay in HepG2 cells - 40 hour (AID 1224870); note: nearly all actives have a fitted effect of over 50% in size
In short: (§1)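 HepG2 cells (600/well) mixed with RealTime-Glo MT reagent, settled 5 h at 37 C/5% CO2 before compound addition. Nonlytic NanoLuc luminescence from viable-cell prosubstrate reduction read repeatedly during 40 h treatment at 37 C.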

[2] = A CellTox Green Cytotoxicity Assay to monitor cytotoxicity in HEK293 cells - 40 hour (AID 1224871); note: nearly all actives have a fitted effect of over 45% in size
In short: (§2)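 Nonlytic real-time cytotoxicity: HEK293 + CellTox Green reagent plated, 5 h preincubation, pintool compound addition (23 nL in DMSO), 37 C for 40 h, fluorescence measured at successive time points.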

[3] = qHTS RealTime-Glo MT Cell Viability Assay in HepG2 cells - 8 hour (AID 1224873); note: nearly all actives have a fitted effect of over 55% in size
In short: as §1

[4] = qHTS RealTime-Glo MT Cell Viability Assay in HEK293 cells - 40 hour (AID 1224874); conditions: RealTime-Glo luminescence; max response: hits give low values; note: nearly all actives have a fitted effect of over 50% in size
In short: (§3)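 Cells were seeded together with NanoLuc luciferase and a prosubstrate that viable cells reduce to a luciferase substrate. After a 5 h incubation at 37 C/5% CO2, compounds were added and luminescence was measured repeatedly during 40 h of treatment.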

[5] = A CellTox Green Cytotoxicity Assay to monitor cytotoxicity in HEK293 cells - 24 hour (AID 1224875); note: series mostly up to about 77 µM; nearly all actives have a fitted effect of over 45% in size
In short: as §2

[6] = A CellTox Green Cytotoxicity Assay to monitor cytotoxicity in HepG2 cells - 16 hour (AID 1224876); note: nearly all actives have a fitted effect of over 45% in size
In short: (§4)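 Read-out is fluorescence of a cyanine dye excluded from live cells that stains DNA of dead HepG2 cells, with signal proportional to cytotoxicity. Plates were read at 0, 8, 16, 24, 32 and 40 h after compound addition.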

[7] = qHTS RealTime-Glo MT Cell Viability Assay in HepG2 cells - 32 hour (AID 1224877); note: nearly all actives have a fitted effect of over 55% in size
In short: (§5)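 Luminescence read-out: viable HepG2 cells reduce a prosubstrate to a NanoLuc substrate, giving a signal proportional to live cell number. Reads taken at 0, 8, 16, 24, 32 and 40 h of compound exposure at 37 C.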

[8] = A CellTox Green Cytotoxicity Assay to monitor cytotoxicity in HepG2 cells - 24 hour (AID 1224878); note: nearly all actives have a fitted effect of over 45% in size
In short: as §4

[9] = A CellTox Green Cytotoxicity Assay to monitor cytotoxicity in HepG2 cells - 40 hour (AID 1224879); note: nearly all actives have a fitted effect of over 40% in size; note: potency is the fitted concentration of half-maximal effect
In short: as §4

[10] = qHTS RealTime-Glo MT Cell Viability Assay in HEK293 cells - 0 hour (AID 1224880)
In short: as §3

[11] = A CellTox Green Cytotoxicity Assay to monitor cytotoxicity in HEK293 cells - 32 hour (AID 1224881); note: nearly all actives have a fitted effect of over 40% in size
In short: as §2

[12] = A CellTox Green Cytotoxicity Assay to monitor cytotoxicity in HepG2 cells - 0 hour (AID 1224882); note: nearly all actives have a fitted effect of over 35% in size
In short: as §4

[13] = A CellTox Green Cytotoxicity Assay to monitor cytotoxicity in HepG2 cells - 32 hour (AID 1224883); note: nearly all actives have a fitted effect of over 50% in size
In short: as §4

[14] = A CellTox Green Cytotoxicity Assay to monitor cytotoxicity in HEK293 cells - 8 hour (AID 1224884); note: nearly all actives have a fitted effect of over 35% in size
In short: as §2

[15] = qHTS RealTime-Glo MT Cell Viability Assay in HepG2 cells - 16 hour (AID 1224885); note: nearly all actives have a fitted effect of over 50% in size
In short: as §5

[16] = qHTS RealTime-Glo MT Cell Viability Assay in HEK293 cells - 8 hour (AID 1224887)
In short: as §3

[17] = A CellTox Green Cytotoxicity Assay to monitor cytotoxicity in HEK293 cells - 16 hour (AID 1224888); note: nearly all actives have a fitted effect of over 35% in size
In short: as §2

[18] = qHTS RealTime-Glo MT Cell Viability Assay in HepG2 cells - 0 hour (AID 1224889); note: nearly all actives have a fitted effect of over 50% in size
In short: as §5

[19] = qHTS RealTime-Glo MT Cell Viability Assay in HEK293 cells - 16 hour (AID 1224872)
In short: (§6)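 Nonlytic real-time viability readout: viable cells convert prosubstrate to NanoLuc substrate, giving luminescence proportional to live cell number. HEK293, 600 cells/well, compound added after 5 h, continuous culture at 37 C.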

[20] = qHTS RealTime-Glo MT Cell Viability Assay in HEK293 cells - 24 hour (AID 1224886)
In short: as §6
% is set by controls: 0 for no effect and ±100 for the full control effect.

COC(=O)C(C)(C)C
inactive: Potency [1] | Potency [2] | outcome [3] | max response [4] -22.6% | Potency [5] | Potency [6] | Potency [7] | Potency [8] | Potency [9] | Potency [10] | Potency [11] | Potency [12] | Potency [13] | Potency [14] | outcome [15] | Potency [16] | Potency [17] | Potency [18]

CC(O)CN (stereo not drawn)
inactive: Potency [1] | Potency [2] | Potency [19] | outcome [3] | Potency [5] | Potency [6] | Potency [7] | Potency [8] | Potency [10] | Potency [11] | Potency [13] | Potency [14] | outcome [15] | Potency [20] | Potency [16] | Potency [17] | Potency [18]

Cc1ccc(S(=O)(=O)NC(=O)NC2CCCC2)cc1
inactive: Potency [1] | Potency [2] | Potency [19] | outcome [3] | Potency [5] | Potency [6] | Potency [7] | Potency [8] | Potency [10] | Potency [11] | Potency [12] | Potency [13] | outcome [15] | Potency [20] | Potency [16] | Potency [17] | Potency [18]

CC(=O)CC/C=C(\C)CC/C=C(\C)CC/C=C(\C)CCC=C(C)C
inactive: Potency [1] | Potency [2] | Potency [19] | Potency [5] | Potency [6] | Potency [7] | Potency [8] | Potency [9] | Potency [10] | Potency [12] | Potency [13] | Potency [20] | Potency [16] | Potency [17] | Potency [18]

c1ccc(CN(Cc2ccccc2)Cc2ccccc2)cc1
active: Potency [9] 15.5 µM
inactive: Potency [1] | Potency [2] | Potency [19] | max response [4] 4.19% | Potency [5] | Potency [6] | Potency [7] | Potency [10] | Potency [11] | Potency [12] | Potency [14] | outcome [15] | Potency [20] | Potency [16] | Potency [17] | Potency [18]

CCC(=O)O[C@]1(C(=O)COC)[C@@H](C)C[C@H]2[C@@H]3CCC4=CC(=O)C=C[C@]4(C)C3(F)[C@@H](O)C[C@@]21C (stereo partly drawn)
inactive: Potency [1] | Potency [2] | Potency [19] | Potency [5] | Potency [6] | Potency [7] | Potency [8] | Potency [9] | Potency [10] | Potency [12] | Potency [13] | outcome [15] | Potency [20] | Potency [16] | Potency [18]

Cc1ccc(Cl)c(OCC(O)CNC(C)(C)C)c1 (stereo not drawn)
inactive: Potency [1] | Potency [2] | Potency [19] | outcome [3] | Potency [5] | Potency [6] | Potency [7] | Potency [8] | Potency [9] | Potency [10] | Potency [13] | Potency [14] | outcome [15] | Potency [20] | Potency [16] | Potency [17] | Potency [18]

CC(O)C(C)O (stereo not drawn)
inactive: Potency [1] | Potency [2] | Potency [19] | max response [4] 12.1% | Potency [5] | Potency [6] | Potency [7] | Potency [8] | Potency [9] | Potency [12] | Potency [13] | Potency [14] | outcome [15] | Potency [20] | Potency [16] | Potency [17] | Potency [18]
